Source: PubChem
Pf apPOL block – Pf-apPOL DNA polymerase inhibition. Recombinant Pf-apPOL, molecular beacon fluorescence, 1.5 h. AID 1794808. inhibition, % at 10 µM. 210,000 compounds, 0.25% hits
mHTT CaM bind – inhibitors of human mutant huntingtin-calmodulin interaction. AID 1671202. P42858. 190,000 compounds, 3.6% hits. AlphaScreen His-mHTT/GST-CaM binding, luminescence. inhibition, % at 15 µM;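 also: 0% = both proteins with DMSO and 100% = one protein alone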
Active calls of the source: *; i = inactive; x = no result shown. Hits are enriched below; roughly 3.5% of the tested compounds scored in any of these assays. Rule as the data show it: active = inhibition above about 50%; inactive = the rest.

SMILES	Pf apPOL block	mHTT CaM bind
CC1=C(C)C(=NS(=O)(=O)c2ccccc2)C=CC1=O	1.0	37.0
CCOC(=O)c1oc2nc(-c3ccc(C)cc3)cc(-c3ccco3)c2c1N	-6.0	x
CC(C)Cc1ccc(S(=O)(=O)n2cc([N+](=O)[O-])cn2)cc1	-3.3	100.0*
O=C(NC1CC1)C1=CCN(C(=O)c2ccc(F)cc2)CC1	-5.6	6.0
CNC(=O)C1(c2ccc(NC(C)=O)cc2)CC1	-3.9	-12.0
CCn1c(=O)c(N2CCCC(C(=O)NCCCN3CCCCCC3)C2)nc2ccccc21 (configuration not stated)	-3.7	93.6*
COc1ccc(Cl)cc1NC(=O)N1CCC2(CC1)Nc1ccccc1-n1cccc12	-6.3	32.4
Cc1ccccc1N=c1scc(-c2ccccc2)n1Cc1ccco1	0.3	73.0*
Cc1ccc(Nc2nc(-c3ccc(F)cc3)cs2)cc1C	-0.8	97.9*
Cc1cc(C)c(C(=O)N2CCC(CC(=O)NCc3cccc(F)c3)CC2)[nH]1	-4.6	12.5
Cc1cc2c(N3CCCC(C(=O)N4CCN(C5CCCCC5)CC4)C3)nccc2s1 (configuration not stated)	-4.9	39.6
O=C1OC(c2cccc([N+](=O)[O-])c2)=N/C1=C\c1ccccc1F	-1.5	0.0
COc1ccc(N=C/C=C/c2ccccc2Cl)cc1Cl	-4.3	55.0*
O=C(NC1CCCCC1)C1CCN(c2nc3ccccc3o2)CC1	-15.2	-9.0
CC1(C(=O)NC2CCCCCCC2)CCC(=O)N1Cc1ccccc1Cl (configuration not stated)	-15.9	24.0
COc1ccc(Br)cc1/C=C/c1ccc2cccc(O)c2n1	-5.4	45.0
Cc1cccc(-c2nnc(C)c(N3CCc4ccccc4C3)n2)c1	-1.3	99.9*
Cc1ccccc1-c1cc(C(=O)N2CCC(NC(=O)c3ccc(F)cc3)CC2)[nH]n1	2.6	-6.1
Cc1nn2c(=O)/c(=C/c3cccc([N+](=O)[O-])c3)sc2nc1=O	1.0	2.0
O=C1C(Nc2ccccc2)=CC(=NS(=O)(=O)c2cccs2)c2ccccc21	0.0	92.0*
CC1(C)CC(=O)C2=C(C1)Nc1ccccc1NC2c1ccc(-c2ccc([N+](=O)[O-])cc2)o1 (configuration not stated)	-0.8	73.0*
Clc1ccc(-c2cc(-c3ccccc3)nc(N3CCNCC3)n2)cc1	-0.3	26.9
COc1cccc(C=C2Oc3c(ccc4c3CN(Cc3ccccn3)CO4)C2=O)c1OC	-92.3	100.3*
O=C(NCC1CCN(C(=O)COc2ccccc2)CC1)c1ccc(F)c(F)c1	-9.8	-10.7
O=C1CCCC(=O)N1c1ccc(N2CCc3ccccc3C2)c([N+](=O)[O-])c1	-17.0	37.0
SMILES	Pf apPOL block	mHTT CaM bind
CC(=O)NC1=NN(C(C)=O)C(c2ccc(OCc3ccccc3)cc2)S1 (configuration not stated)	-2.6	68.0*
COc1cc2c(cc1OC)C(COc1ccccc1OC)N(C(=O)c1ccco1)CC2 (configuration not stated)	-4.4	29.6
COc1cc(C)c(/C=C2\NC(=O)N(Cc3ccccc3F)C2=O)cc1C(C)C	0.6	-6.0
COc1ccc(NC(=O)c2cn3c(n2)CCCC3)cc1OC	-1.4	-11.0
CC(C)(C)c1ccc(S(=O)(=O)N2CCC3(CC2)NCCN=C3NC2CCCCC2)cc1	-1.6	12.7
CC(Cc1ccco1)NC(=O)C(=O)NCc1ccccc1 (configuration not stated)	-0.1	-4.6
COc1cccc(-c2nc(C3CCN(C(=O)c4ccc(C(F)(F)F)cc4)CC3)no2)c1	-1.8	86.4*
CCCC[C@H]1[C@@H]2C[C@H]([C@H]3CCCCN31)[C@H](OC(=O)Nc1cccc(C#N)c1)C2	-8.5	-3.0
CN(C(=O)C(=O)c1c[nH]c2ccccc12)C1CCCCC1	-2.2	-2.0
O=C1N=c2ccccc2=C1c1sc(Nc2ccc(Br)cc2)nc1O	6.4	28.0
COCCCN1COc2ccc3c(=O)c(-c4ccccc4OC)c(C(F)(F)F)oc3c2C1	-3.2	-1.0
COc1cc(C)c(C)cc1S(=O)(=O)NCC1CCN(c2ncccn2)CC1	-5.8	-7.8
O=C1C[C@H]2C=CCc3cccc(c32)CN1Cc1ccc(Cl)cc1	-1.9	29.6
Cc1noc(-c2cccs2)c1C(=O)NCCc1ccc(F)cc1	-6.6	-9.3
C(CCC=C(c1ccccc1)c1ccccc1)=C(c1ccccc1)c1ccccc1	-14.4	x
Cc1nc(Nc2ccc(F)cn2)sc1C(=O)N1CCN(C2CCCCC2)CC1	-0.1	25.7
O=c1/c(=C/C=C/c2ccccc2)sc2nc(-c3cccs3)nn12	0.4	52.0*
O=C(NCc1ccccn1)c1sc2ccccc2c1Cl	-0.4	-3.3
Cc1nnsc1C(=O)N1CCN(c2ccc(F)cc2)CC1	2.8	x
Cc1[nH]c2ccccc2c1C(Nc1nccs1)c1ccc2c(c1)OCO2 (configuration not stated)	7.3	83.0*
O=C(NC1CC1)c1nnc(N2CCN(c3ccc(F)cc3)CC2)c2ccccc12	-6.1	4.2
Cc1ccccc1-n1c(SCC(=O)Nc2cccc(Cl)c2C)nc2[nH]ncc2c1=O	-3.0	25.0
COc1ccc(-n2nc3c(c2NC(C)=O)CSC3)cc1	-3.2	20.0
Oc1c(C(Nc2cccc(Cl)c2)c2ccncc2)ccc2cccnc12 (configuration not stated)	-9.6	100.3*
CC(C)C1C(=O)N(Cc2cn(Cc3ccco3)nn2)CCS(=O)(=O)N1Cc1ccc(-c2ccncc2)cc1 (configuration not stated)	-0.1	23.0
SMILES	Pf apPOL block	mHTT CaM bind
COc1cccc(NC(=O)CSc2nnc3ccccn23)c1	3.6	-8.0
COc1ccc(C2=N/C(=C/c3ccc(Cl)cc3Cl)C(=O)O2)cc1	-0.1	7.0
O=S(=O)(CCN1CCC(C(c2ccccc2)c2ccccc2)CC1)c1ccc(F)cc1	-10.3	x
NC1=NNC(c2ccccc2)=CS1	-1.6	53.4*
COc1ccc(C2C=C(c3ccc(Br)s3)Nc3ncnn32)cc1OC (configuration not stated)	-6.0	57.0*
O=C(O)c1cc2ncc(Br)cn2n1	68.6*	4.2
O=C(CCN1CCCC1)Nc1ccc(F)c(F)c1	-10.9	-5.6
CCN(CC)CCC(c1cc(OC)c(OC)c(OC)c1)c1c(OC)cc(OC)c2c(C)cc(=O)oc12 (configuration not stated)	-13.3	15.9
NC(=O)C(=O)Nc1nc(-c2ccccc2)cs1	-2.0	0.1
CC(C)(CO)NCC(O)Cn1c2ccc(Cl)cc2c2cc(Cl)ccc21 (configuration not stated)	0.0	96.7*
Cc1ccc2c(c1)/C(=C/c1ccc(Cl)cc1)C(=O)N2	-1.6	36.0
CC(C)CNC(=O)C1COC2(CCCCC2)N1C(=O)c1ccc(F)cc1F (configuration not stated)	2.0	-4.8
CC1Cc2ccccc2N1C(=O)c1ccc(N2CCCCC2)c([N+](=O)[O-])c1 (configuration not stated)	1.4	63.0*
Cc1ccc2nc(C(=O)NCCN3CCCCCC3)cn2c1	34.3	50.1*
COc1cccc(CN2CCC3(CC2)N=C(c2ccccc2)C(=O)N3)c1	1.0	57.6*
